Results as given in paper PMC7862700, “An all-to-all approach to the identification of sequence-specific readers for epigenetic DNA modifications on cytosine”.

Columns and labels:
Assay in all cases: DAPPL (digital affinity profiling via proximity ligation, sequencing); 10 mM Tris-HCl pH 7.5, 50 mM NaCl, 1 mM DTT, 4% glycerol, room temperature, 30 min; GST-TFs on glutathione beads, 16-mer random dsDNA library, 0.1% formaldehyde crosslink after washing; high values mean tight binding
Conditions in all cases: protein: recombinant; tags: N-terminal GST; dsDNA, one strand shown
FLI1 = target: T1, FLI1 (Homo sapiens, UniProt Q01543 1-452)
T1 sequence: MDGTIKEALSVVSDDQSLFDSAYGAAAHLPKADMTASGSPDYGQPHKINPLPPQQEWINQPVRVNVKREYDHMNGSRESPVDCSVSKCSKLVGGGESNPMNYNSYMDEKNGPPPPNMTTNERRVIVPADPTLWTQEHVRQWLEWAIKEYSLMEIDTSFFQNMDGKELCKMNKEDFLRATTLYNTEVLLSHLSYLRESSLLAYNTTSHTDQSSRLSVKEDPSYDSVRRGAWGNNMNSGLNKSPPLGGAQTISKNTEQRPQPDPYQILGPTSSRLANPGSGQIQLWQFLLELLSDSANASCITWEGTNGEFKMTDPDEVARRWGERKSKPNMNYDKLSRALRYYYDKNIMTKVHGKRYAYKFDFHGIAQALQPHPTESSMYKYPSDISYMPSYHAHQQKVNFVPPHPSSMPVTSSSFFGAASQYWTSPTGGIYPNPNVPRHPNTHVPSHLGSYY
Method in brief: (§1)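 Human transcription factors were made in yeast as GST fusions, captured on glutathione beads and barcoded with DNA. With a tag-only sample included, the pool was incubated with 200 nmole of a random double-stranded 16-mer DNA library in Tris/NaCl/DTT/glycerol buffer at room temperature for 30 min, then crosslinked with 0.1% formaldehyde after washing, ligated by proximity, amplified and sequenced. For binding signal, each hexamer's read frequency for a factor is divided by its frequency for the tag-only sample.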

ELK1 = target: T2, ELK1 (Homo sapiens, UniProt P19419 1-428)
T2 sequence: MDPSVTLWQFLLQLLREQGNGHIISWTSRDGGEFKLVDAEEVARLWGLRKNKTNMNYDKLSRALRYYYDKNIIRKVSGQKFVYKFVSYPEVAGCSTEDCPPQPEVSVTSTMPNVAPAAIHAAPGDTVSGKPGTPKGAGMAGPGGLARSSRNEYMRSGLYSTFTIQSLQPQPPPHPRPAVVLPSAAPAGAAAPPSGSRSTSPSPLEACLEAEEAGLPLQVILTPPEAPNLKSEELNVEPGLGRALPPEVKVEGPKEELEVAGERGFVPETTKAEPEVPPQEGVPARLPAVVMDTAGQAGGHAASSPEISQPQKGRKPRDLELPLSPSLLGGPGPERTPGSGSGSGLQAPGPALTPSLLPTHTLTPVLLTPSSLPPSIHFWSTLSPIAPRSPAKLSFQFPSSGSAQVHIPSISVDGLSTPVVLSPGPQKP
Method in brief: as §1

GABPA = target: T3, GABPA (Homo sapiens, UniProt Q06546 1-454)
T3 sequence: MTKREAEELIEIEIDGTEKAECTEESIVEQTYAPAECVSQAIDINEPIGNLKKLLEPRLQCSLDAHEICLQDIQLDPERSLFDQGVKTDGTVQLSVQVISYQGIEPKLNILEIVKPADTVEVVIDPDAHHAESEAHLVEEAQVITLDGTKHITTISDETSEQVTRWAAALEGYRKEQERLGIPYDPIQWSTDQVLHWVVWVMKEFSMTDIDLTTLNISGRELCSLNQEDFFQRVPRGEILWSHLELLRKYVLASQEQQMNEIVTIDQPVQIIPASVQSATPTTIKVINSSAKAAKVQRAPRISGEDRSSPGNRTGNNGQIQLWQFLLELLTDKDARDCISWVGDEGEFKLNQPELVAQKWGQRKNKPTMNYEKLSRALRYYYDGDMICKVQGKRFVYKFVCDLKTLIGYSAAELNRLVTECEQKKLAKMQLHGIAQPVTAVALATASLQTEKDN
Method in brief: as §1

ERG = target: T4, ERG (Homo sapiens, UniProt P11308 1-479)
T4 sequence: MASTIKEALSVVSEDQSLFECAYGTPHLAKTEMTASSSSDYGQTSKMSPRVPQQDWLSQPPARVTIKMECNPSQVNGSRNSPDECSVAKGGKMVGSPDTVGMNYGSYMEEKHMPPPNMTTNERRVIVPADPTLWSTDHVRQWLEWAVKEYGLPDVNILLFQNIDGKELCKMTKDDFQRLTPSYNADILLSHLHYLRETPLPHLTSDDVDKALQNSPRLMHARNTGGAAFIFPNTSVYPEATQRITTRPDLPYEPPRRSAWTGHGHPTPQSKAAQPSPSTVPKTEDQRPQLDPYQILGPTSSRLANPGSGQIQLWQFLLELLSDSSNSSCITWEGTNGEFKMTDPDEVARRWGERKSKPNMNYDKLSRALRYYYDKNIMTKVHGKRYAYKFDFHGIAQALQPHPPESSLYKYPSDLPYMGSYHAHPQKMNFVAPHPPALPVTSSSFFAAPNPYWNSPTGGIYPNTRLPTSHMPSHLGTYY
Method in brief: as §1

ELF1 = ELF1 (Homo sapiens, UniProt P32519 1-619)
ELF1, sequence (P32519 whole entry): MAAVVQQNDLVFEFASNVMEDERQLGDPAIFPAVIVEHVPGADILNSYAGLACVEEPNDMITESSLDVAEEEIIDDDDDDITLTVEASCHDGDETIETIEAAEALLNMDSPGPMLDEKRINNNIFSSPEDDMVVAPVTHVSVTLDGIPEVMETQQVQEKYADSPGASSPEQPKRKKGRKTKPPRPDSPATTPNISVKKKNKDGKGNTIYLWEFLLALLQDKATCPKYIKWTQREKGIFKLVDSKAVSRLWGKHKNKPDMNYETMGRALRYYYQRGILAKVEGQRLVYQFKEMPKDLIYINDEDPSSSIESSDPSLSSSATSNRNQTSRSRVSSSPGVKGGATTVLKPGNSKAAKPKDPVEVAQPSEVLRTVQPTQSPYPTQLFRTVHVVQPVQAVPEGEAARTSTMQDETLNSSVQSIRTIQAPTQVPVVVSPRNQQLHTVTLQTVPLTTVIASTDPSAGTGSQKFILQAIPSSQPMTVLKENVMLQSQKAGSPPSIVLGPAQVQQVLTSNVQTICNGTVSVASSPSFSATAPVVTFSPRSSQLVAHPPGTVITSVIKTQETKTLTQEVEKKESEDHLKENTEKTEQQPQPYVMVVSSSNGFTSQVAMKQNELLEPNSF
Method in brief: as §1

EHF = target: T5, EHF (Homo sapiens, UniProt Q9NZC4 1-300)
T5 sequence: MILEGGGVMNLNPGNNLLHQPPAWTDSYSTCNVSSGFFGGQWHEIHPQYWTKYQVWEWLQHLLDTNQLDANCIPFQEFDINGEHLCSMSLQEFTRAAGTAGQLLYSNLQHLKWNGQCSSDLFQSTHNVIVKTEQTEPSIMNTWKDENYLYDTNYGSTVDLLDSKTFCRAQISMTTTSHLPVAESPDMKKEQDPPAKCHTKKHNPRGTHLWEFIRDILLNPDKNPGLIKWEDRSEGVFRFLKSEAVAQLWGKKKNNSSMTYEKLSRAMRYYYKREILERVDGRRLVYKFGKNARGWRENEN
Method in brief: as §1

SPI1 = SPI1 (Homo sapiens, UniProt P17947 1-270)
Method in brief: as §1

SPIB = SPIB (Homo sapiens, UniProt Q01892 1-262)
SPIB, sequence (Q01892 whole entry): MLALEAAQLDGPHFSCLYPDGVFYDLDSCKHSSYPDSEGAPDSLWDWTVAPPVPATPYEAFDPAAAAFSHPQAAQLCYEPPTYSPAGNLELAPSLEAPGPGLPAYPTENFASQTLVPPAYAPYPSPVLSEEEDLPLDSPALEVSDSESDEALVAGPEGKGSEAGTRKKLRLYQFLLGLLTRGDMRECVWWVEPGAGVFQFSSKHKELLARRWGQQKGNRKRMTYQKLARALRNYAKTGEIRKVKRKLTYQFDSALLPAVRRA
Method in brief: as §1

ELK3 = target: T6, ELK3 (Homo sapiens, UniProt P41970 1-407)
T6 sequence: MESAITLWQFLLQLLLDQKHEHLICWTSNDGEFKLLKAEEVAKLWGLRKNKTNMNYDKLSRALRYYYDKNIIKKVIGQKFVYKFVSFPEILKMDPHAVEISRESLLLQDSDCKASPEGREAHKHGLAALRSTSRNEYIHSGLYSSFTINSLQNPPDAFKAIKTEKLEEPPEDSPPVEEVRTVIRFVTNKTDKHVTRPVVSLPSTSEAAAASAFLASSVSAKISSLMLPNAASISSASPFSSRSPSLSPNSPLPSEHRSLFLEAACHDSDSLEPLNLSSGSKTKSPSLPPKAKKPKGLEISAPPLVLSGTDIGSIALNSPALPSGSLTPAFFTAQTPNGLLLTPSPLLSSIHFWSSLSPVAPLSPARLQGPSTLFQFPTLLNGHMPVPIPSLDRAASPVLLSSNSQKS
Method in brief: as §1

FEV = target: T7, FEV (Homo sapiens, UniProt Q99581 1-238)
T7 sequence: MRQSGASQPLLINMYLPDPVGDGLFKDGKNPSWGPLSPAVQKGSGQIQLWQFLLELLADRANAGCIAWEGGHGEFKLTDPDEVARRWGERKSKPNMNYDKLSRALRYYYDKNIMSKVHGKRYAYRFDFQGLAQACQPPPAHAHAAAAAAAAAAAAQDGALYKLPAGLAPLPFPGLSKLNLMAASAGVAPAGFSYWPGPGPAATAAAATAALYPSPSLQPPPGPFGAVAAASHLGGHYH
Method in brief: as §1

ETV5 = ETV5 (Homo sapiens, UniProt P41161 1-510)
ETV5, sequence (P41161 whole entry): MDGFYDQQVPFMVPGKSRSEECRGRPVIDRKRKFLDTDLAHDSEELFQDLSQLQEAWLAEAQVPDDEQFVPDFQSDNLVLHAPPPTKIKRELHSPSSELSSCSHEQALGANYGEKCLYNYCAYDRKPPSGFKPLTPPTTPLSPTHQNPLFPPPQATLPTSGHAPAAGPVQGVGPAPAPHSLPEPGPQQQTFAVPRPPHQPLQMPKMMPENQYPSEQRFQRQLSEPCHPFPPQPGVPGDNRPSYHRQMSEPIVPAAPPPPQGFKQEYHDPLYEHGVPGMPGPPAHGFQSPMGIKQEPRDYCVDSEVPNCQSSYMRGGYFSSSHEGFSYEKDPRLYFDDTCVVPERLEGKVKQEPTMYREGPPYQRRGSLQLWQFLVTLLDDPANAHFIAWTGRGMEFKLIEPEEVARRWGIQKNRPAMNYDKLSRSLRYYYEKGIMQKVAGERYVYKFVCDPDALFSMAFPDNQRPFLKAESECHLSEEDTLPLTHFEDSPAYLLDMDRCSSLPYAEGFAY
Method in brief: as §1

SPIC = target: T8, SPIC (Homo sapiens, UniProt Q8N5J4 1-248)
T8 sequence: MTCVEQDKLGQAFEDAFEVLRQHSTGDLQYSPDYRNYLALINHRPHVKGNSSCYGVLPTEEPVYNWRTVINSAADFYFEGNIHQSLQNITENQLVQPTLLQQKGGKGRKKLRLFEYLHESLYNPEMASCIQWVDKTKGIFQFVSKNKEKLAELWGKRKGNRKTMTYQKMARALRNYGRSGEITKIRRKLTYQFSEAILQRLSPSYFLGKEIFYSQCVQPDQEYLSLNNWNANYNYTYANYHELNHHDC
Method in brief: as §1

ELF4 = ELF4 (Homo sapiens, UniProt Q99607 1-663)
ELF4, sequence (Q99607 whole entry): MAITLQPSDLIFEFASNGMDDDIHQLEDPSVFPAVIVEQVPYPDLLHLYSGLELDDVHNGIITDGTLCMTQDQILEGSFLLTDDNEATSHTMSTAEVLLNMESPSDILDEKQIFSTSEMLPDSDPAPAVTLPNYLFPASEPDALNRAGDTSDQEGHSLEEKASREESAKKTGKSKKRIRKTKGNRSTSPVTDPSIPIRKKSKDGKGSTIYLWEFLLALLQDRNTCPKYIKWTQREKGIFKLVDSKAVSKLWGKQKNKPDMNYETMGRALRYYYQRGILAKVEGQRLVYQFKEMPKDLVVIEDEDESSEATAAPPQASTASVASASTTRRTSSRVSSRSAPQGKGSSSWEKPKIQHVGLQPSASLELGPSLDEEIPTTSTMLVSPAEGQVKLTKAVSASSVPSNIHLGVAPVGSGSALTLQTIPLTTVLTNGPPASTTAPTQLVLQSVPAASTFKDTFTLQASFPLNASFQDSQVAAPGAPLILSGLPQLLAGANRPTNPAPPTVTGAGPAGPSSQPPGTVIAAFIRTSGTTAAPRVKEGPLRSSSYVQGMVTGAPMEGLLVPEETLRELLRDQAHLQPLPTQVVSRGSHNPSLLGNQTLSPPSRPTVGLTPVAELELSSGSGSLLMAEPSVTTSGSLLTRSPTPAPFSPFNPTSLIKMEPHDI
Method in brief: as §1

ELK4 = target: T9, ELK4 (Homo sapiens, UniProt P28324-2 1-405)
T9 sequence: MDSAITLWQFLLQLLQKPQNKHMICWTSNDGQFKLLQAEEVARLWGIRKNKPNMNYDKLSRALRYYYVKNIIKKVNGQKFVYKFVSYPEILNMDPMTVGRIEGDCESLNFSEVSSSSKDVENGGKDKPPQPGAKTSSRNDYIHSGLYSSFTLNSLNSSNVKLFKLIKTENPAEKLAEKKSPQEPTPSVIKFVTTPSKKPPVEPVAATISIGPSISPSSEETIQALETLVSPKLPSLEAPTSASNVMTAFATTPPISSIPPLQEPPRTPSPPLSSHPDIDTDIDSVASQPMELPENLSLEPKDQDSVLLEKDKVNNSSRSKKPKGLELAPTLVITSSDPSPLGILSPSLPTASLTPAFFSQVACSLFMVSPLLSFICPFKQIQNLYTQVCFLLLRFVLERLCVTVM
Method in brief: as §1

ETV2 = target: T10, ETV2 (Homo sapiens, UniProt O00321 1-342)
T10 sequence: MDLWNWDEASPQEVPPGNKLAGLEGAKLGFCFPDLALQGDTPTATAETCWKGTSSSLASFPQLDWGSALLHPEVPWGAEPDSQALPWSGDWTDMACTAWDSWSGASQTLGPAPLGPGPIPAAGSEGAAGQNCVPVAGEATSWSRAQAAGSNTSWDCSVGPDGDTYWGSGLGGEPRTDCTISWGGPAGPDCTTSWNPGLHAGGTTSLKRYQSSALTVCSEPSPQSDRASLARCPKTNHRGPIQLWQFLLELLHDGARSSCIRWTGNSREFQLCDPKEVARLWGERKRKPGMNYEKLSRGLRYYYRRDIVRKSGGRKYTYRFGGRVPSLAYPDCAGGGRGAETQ
Method in brief: as §1

ELF3 = target: T11, ELF3 (Homo sapiens, UniProt P78545 1-371)
T11 sequence: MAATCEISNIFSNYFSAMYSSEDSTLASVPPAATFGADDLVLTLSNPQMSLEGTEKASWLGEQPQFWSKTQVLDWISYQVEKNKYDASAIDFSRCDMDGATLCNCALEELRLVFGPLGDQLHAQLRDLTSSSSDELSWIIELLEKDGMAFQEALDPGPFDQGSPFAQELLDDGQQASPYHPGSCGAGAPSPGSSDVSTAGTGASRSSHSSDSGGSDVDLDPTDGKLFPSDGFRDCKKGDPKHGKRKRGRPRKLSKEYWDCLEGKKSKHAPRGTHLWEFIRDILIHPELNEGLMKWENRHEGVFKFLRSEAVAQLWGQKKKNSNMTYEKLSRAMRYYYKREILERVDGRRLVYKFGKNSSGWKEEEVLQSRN
Method in brief: as §1

CRX = CRX (Homo sapiens, UniProt O43186 1-299)
CRX, sequence (O43186 whole entry): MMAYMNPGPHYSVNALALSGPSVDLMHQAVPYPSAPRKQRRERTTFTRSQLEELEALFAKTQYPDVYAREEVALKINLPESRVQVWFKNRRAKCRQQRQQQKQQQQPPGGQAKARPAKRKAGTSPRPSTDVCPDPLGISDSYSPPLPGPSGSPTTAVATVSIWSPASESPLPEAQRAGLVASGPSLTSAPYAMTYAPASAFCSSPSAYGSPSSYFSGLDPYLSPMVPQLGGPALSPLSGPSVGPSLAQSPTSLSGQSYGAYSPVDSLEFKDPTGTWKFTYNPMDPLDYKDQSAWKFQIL
Method in brief: as §1

ETV1 = ETV1 (Homo sapiens, UniProt P50549 1-477)
ETV1, sequence (P50549 whole entry): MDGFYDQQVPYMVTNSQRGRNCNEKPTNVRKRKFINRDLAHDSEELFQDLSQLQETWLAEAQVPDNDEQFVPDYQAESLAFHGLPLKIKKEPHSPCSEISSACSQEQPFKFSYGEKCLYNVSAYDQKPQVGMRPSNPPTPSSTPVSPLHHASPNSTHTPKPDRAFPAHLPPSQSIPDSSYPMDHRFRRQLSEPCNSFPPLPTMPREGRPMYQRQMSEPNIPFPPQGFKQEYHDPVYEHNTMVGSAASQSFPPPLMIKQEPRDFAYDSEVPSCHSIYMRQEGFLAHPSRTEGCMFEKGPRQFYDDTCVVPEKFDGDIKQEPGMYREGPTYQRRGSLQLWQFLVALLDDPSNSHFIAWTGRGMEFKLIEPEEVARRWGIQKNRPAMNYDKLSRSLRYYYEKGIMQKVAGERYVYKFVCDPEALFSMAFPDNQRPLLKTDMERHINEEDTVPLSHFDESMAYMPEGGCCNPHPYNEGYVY
Method in brief: as §1

Row | Sequence | binding signal (FLI1) | binding signal (ELK1) | binding signal (GABPA) | binding signal (ERG) | binding signal (ELF1) | binding signal (EHF) | binding signal (SPI1) | binding signal (SPIB) | binding signal (ELK3) | binding signal (FEV) | binding signal (ETV5) | binding signal (SPIC) | binding signal (ELF4) | binding signal (ELK4) | binding signal (ETV2) | binding signal (ELF3) | binding signal (CRX) | binding signal (ETV1)
1 | ACCACT | 1.28 fold enrichment (6-mer frequency, TF over GST control) | 1.22 fold enrichment (6-mer frequency, TF over GST control) | 1.35 fold enrichment (6-mer frequency, TF over GST control) | 1.27 fold enrichment (6-mer frequency, TF over GST control) | 1.31 fold enrichment (6-mer frequency, TF over GST control) | 1.25 fold enrichment (6-mer frequency, TF over GST control) | 1.38 fold enrichment (6-mer frequency, TF over GST control) | 1.19 fold enrichment (6-mer frequency, TF over GST control) | 1.21 fold enrichment (6-mer frequency, TF over GST control) | 1.35 fold enrichment (6-mer frequency, TF over GST control) | 1.29 fold enrichment (6-mer frequency, TF over GST control) | 1.38 fold enrichment (6-mer frequency, TF over GST control) | 1.31 fold enrichment (6-mer frequency, TF over GST control) | 1.29 fold enrichment (6-mer frequency, TF over GST control) | 1.27 fold enrichment (6-mer frequency, TF over GST control) | 1.23 fold enrichment (6-mer frequency, TF over GST control) | 1.04 fold enrichment (6-mer frequency, TF over GST control) | 1.2 fold enrichment (6-mer frequency, TF over GST control)
2 | ACCCCG | 1.24 fold enrichment (6-mer frequency, TF over GST control) | 1.3 fold enrichment (6-mer frequency, TF over GST control) | 1.29 fold enrichment (6-mer frequency, TF over GST control) | 1.24 fold enrichment (6-mer frequency, TF over GST control) | 1.31 fold enrichment (6-mer frequency, TF over GST control) | 1.27 fold enrichment (6-mer frequency, TF over GST control) | 1.14 fold enrichment (6-mer frequency, TF over GST control) | 1.3 fold enrichment (6-mer frequency, TF over GST control) | 1.21 fold enrichment (6-mer frequency, TF over GST control) | 1.25 fold enrichment (6-mer frequency, TF over GST control) | 1.27 fold enrichment (6-mer frequency, TF over GST control) | 1.38 fold enrichment (6-mer frequency, TF over GST control) | 1.33 fold enrichment (6-mer frequency, TF over GST control) | 1.29 fold enrichment (6-mer frequency, TF over GST control) | 1.21 fold enrichment (6-mer frequency, TF over GST control) | 1.22 fold enrichment (6-mer frequency, TF over GST control) | 1.02 fold enrichment (6-mer frequency, TF over GST control) | 1.22 fold enrichment (6-mer frequency, TF over GST control)
